In the library only some 19% were active in any assay of this set; here they are far more common.
DT40 TDP1 CPT = growth inhibition of DT40 Tdp1-/-;hTDP1 cells with camptothecin (screen for TDP1 inhibitors); Potency, µM (highest dose often 46.2 µM), without a hit: at the highest dose activity change, negative = growth inhibition, most hits filed as inhibitors; 12% of 420,000 active; chicken DT40 Tdp1-/-;hTDP1 cells + 20 nM CPT, ATP luminescence, 48 h; AID 686979; further: potency means the concentration at half of the fitted maximal effect; nearly all actives have a fitted effect of over 55% in size
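Chicken DT40 Tdp1-/- cells stably complemented with human TDP1 were seeded at 400 cells/well in medium containing 20 nM camptothecin, exposed to pin-transferred compounds, and grown at 37 °C for at least 48 hr. Viability was read as ATP luminescence.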
HT1080NT lethal = kills 2HG-producing HT-1080-NT fibrosarcoma cells | Potency, µM (doses to about 46.1 µM), inactives show at the highest dose activity, negative = less viability, most hits filed as cytotoxic | HT-1080-NT fibrosarcoma viability, CellTiter-Glo ATP luminescence, 48 h | 1.6% of 360,000 active;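 further: NT is the 2HG producing partner of a matched IDH1 knockdown line; potency means the concentration at half of the fitted maximal effect; 0% = DMSO-treated cells and -100% = media-only wells without cells; nearly all actives have a fitted effect of over 55% in size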
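HT-1080-NT; 750 cells/well; 5% FBS RPMI; 48 h compound, 37 degrees C; CellTiter-Glo luminescence; curve fitting and curve-class assignment.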
HT1080 IDH1KD tx = HT-1080 IDH1 knockdown cell toxicity (counter line). HT-1080 IDH1 knockdown viability, ATP luminescence, 48 h. Potency, µM (top dose mostly 46.1 µM), for the others: at the highest dose activity, negative = toxicity, actives largely listed as cytotoxic. 2% of 360,000 active;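 further: potency means the concentration at half of the fitted maximal effect; 0% = DMSO wells and -100% = cell-free medium wells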
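CellTiter-Glo luminescence after 48 h compound exposure at 37 degrees C of IDH1-knockdown HT-1080 cells in 5% FBS RPMI. %Activity scaled between DMSO wells and cell-free media wells, with curves fitted and assigned curve classes.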
DT40 TDP1 no CPT = qHTS for Inhibitors of human tyrosyl-DNA phosphodiesterase 1 (TDP1): qHTS in cells in absence of CPT; Potency, µM (highest dose often 46.2 µM), without a hit: top-dose activity change, negative = growth inhibition, usual class: inhibitors; DT40 Tdp1-/- hTDP1 cells, no CPT, ATP luminescence, 48 h; 15% of 420,000 active; further: potency means the concentration at half of the fitted maximal effect; nearly all actives have a fitted effect of over 55% in size
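DT40 Tdp1-/-;hTDP1 cells, no CPT (DMSO vehicle only), 400 cells/well; compounds pin-transferred; ≥48 hr, 37 °C; CellTiter-Glo 30 min RT dark, luminescence read.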
uPA generation = blocks generation of uPA at the cell surface; AID 540303; Potency, µM (titrated, usually from 38.3 µM), inactives show top-dose activity change, negative = inhibition, actives largely listed as inhibitors; cell surface uPA generation assay, qHTS; 0.31% of 330,000 active; active means well fitted inhibition curve with a large enough effect; inconclusive means small, poorly fitted or top-dose-only effect; inactive means no such curve, though single readings can be large or run the other way; tested in mouse RAW 264.7 cells; further: potency means the concentration at half of the fitted maximal effect; nearly all actives have a fitted effect of over 55% in size
IL-1B inflam inh = blocks inflammasome-driven IL-1 beta release | THP-1 LPS/ATP IL-1B secretion, AlphaLISA, 16 h; stronger effect = lower value | activity change, % at 57.5 µM | 4.7% of 360,000 active; in the data active means activity change below about -50%; inconclusive means mostly about -30% to -49%
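THP-1 cells pretreated 1 hr with compounds (up to 57.5 uM final), then stimulated with LPS (250 ng/mL final) plus ATP (1.25 mM final); secreted IL-1B measured by AlphaLISA after 16 hr, decreased signal indicating inhibition.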
Numbers without * were called inactive; u = inconclusive; x = no result shown; [ ] = remark or other dose. Unless noted, the call rests on the fitted dose curve; in most records, active means well fitted curve in the direction sought with a large enough effect; inconclusive means small, poorly fitted or top-dose-only effect, or another doubt; inactive means no such curve, though single readings can be large; an effect the other way counts as inactive or inconclusive. Unless noted, on the % scale 0 is the no-effect control and ±100 the full control effect.

SMILES | DT40 TDP1 CPT | HT1080NT lethal | HT1080 IDH1KD tx | DT40 TDP1 no CPT | uPA generation | IL-1B inflam inh
COc1ccc(Cc2c(O)[nH]c(=S)[nH]c2=O)cc1 | 11.2% | 21.2% | 14.7% | 14.5% | 3.9% | -16.7
CCN(CC)C(=O)N[C@H]1C[C@@H]2c3cccc4[nH]cc(c34)C[C@H]2N(C)C1 | u | -12.3% | -3.4% | -38.6% | -0.8% | -1.9
C=CCc1cc(OC)c2c(c1OC)OCO2 | 11.6% | x | x | 26.8% | x | x
O=C(c1ccco1)N1Cc2ccccc2-n2nncc2C1 | 19.4% | -5.8% | 0.5% | -14.7% | x | 10.4
CCCCOP(=O)(OCCCC)C(Nc1ccc(C(=O)OCC)cc1)c1ccncc1 (stereo not given) | u | u | -10.1% | 11.6µM* | -3.7% | -65.3*
O=C(CCS(=O)(=O)c1ccccc1)Nc1nnc(-c2ccco2)o1 | u | 1.0% | -4.6% | u | -8.3% | -2.0
O=C(COC(=O)Cc1ccccc1)Nc1ccc(SC(F)F)cc1 | -9.9% | -8.4% | -0.7% | 18.1% | 6.0% | 14.0
OC1(CN2CCOCC2)C2CC3CC(C2)CC1C3 (stereo not given) | -2.0% | 10.0% | 16.5% | -16.0% | 3.7% | 24.9
COc1ccc2[nH]c(C)c(CCNCc3cn(C)c4ccccc34)c2c1 | 11.6µM* | u | u | 9.2µM* | 4.9% | -86.2*
O=C(COc1ccc(Cl)cc1Cl)N1CCN(C/C=C/c2ccccc2)CC1 | u | u | u | u | -4.4% | -13.9
O=C(Cn1c(=O)n(Cc2ccccc2)c(=O)c2sc3ccccc3c21)NCc1ccccc1Cl | -17.3% | x | x | u | x | x
C[C@H]1CNC(=O)c2c(C(=O)Nc3cccc(Cl)c3)ncn21 | -7.2% | -15.7% | -7.5% | u | x | 0.0
CCOc1ccc(-n2c(CC)nc3ccccc3c2=O)cc1 | -28.4% | 2.7% | 3.8% | u | 12.5% | 39.6
CCc1cn(C2CC(O)C(CO)O2)c(=O)[nH]c1=O (stereo not given) | u | 3.0% | 6.9% | -28.1% | 10µM* | 33.4
CCOC(=O)C(O)(c1ccc(N(CC)S(=O)(=O)c2ccc(C)cc2)cc1)C(F)(F)F (stereo not given) | -28.5% | 7.1% | -8.8% | u | x | -11.7
COc1ccc2[nH]c3c(c2c1)CCN1C(=O)C(CC(=O)NCc2cccc(C(F)(F)F)c2)C[C@H](C(=O)N2CCCCC2)[C@@]31C (stereo not given in full) | 10.3µM* | -4.3% | -16.0% | 8.2µM* | u | -53.1*
CC(C)(C)n1nnnc1C(CCc1ccccc1)N1CCC2(CC1)C(=O)NCN2c1ccccc1 (stereo not given) | 20.6µM* | u | u | 14.6µM* | x | -60.5*
C[n+]1c2cc(N)ccc2cc2ccc(N)cc21 | 3.66µM* | 2.31µM* | 2.31µM* | 2.91µM* | u | -108.0*
Cc1c(CCC(=O)N2CCCCC2)c(=O)oc2cc3occ(C(C)(C)C)c3cc12 | 11.6µM* | x | x | 11.6µM* | x | x
CCn1c(O)c(C=NCc2cccs2)c(=O)[nH]c1=O | u | 12.4% | 0.2% | 29.1µM* | -4.7% | 15.6
COc1ccccc1CC(=O)Nc1ccc2c(c1)OC1(CCCC1)O2 | u | -6.8% | -12.0% | u | -2.5% | -73.6*
O=C(COc1ccccc1F)N1CCN(Cc2cc(=O)n3nc(-c4ccccc4Cl)sc3n2)CC1 | u | x | x | 14.6µM* | x | x
CC(C)c1oc(=O)cc2c1[C@@H](O)[C@H]1OC(=O)[C@@]3(C)CC[C@@H](O)[C@@]2(C)C13 (stereo not given in full) | 5.8µM* | u | u | 5.17µM* | u | 62.2
Cc1ccsc1C(=O)C1CCCN(Cc2cc(C(C)C)n[nH]2)C1 (stereo not given) | 6.0% | 1.7% | 0.9% | u | -1.0% | 0.0
COc1ccc(C#Cc2ccc3c(c2)O[C@H](CN(C)S(=O)(=O)c2ccccc2F)[C@H](C)CN([C@H](C)CO)S3(=O)=O)cc1 | u | 7.0% | 0.5% | 20.6µM* | x | u
SMILES | DT40 TDP1 CPT | HT1080NT lethal | HT1080 IDH1KD tx | DT40 TDP1 no CPT | uPA generation | IL-1B inflam inh
CC1(C)C(O)CC(O)[C@]2(C)C1CC(O)[C@]1(C)C2CC[C@@]2(C)C(c3ccoc3)OC(=O)C3O[C@]312 (stereo not given in full) | u | x | x | -20.6% | x | x
CC(=O)NC(Cc1ccc(N(CCCl)CCCl)cc1)C(=O)NC(C(=O)O)C(C)C (stereo not given) | -8.7% | 10.4% | 13.6% | -21.3% | -2.8% | -14.0
C[n+]1c2cc(N)ccc2cc2ccc(N)cc21 (tested in a mixture with another compound) | 2.11µM* | x | x | 1.84µM* | x | x
O=c1c2ccccc2nc(N2CCCC2)n1-c1ccccc1 | u | 9.7% | 6.6% | 14.6µM* | -0.4% | 25.7
O=C(Oc1c(Cl)cc(Cl)c2ccccc12)N1CCCCC1 | u | -16.6% | -24.5% | u | -2.6% | 10.9
CC(=O)c1ccc(NC(=O)N2C[C@H]3C[C@@H](C2)c2cccc(=O)n2C3)cc1 | 21.3% | 2.6% | 0.0% | 1.9% | -1.3% | 28.9
C[C@@H]1C[C@H](Nc2ccccc2)c2ccccc2N1C(=O)c1cccnc1 | 7.31µM* | -11.7% | -20.5% | 4.61µM* | -14.4% | -3.2
Cc1cc(OC(C)C(=O)NCC2CCC(C(=O)O)CC2)c2c3c(c(=O)oc2c1)CCC3 (stereo not given) | -13.9% | 0.1% | 10.4% | 20.9% | 1.8% | 14.7
COC(=O)/C(C)=C\CC12OC(C)(C)C3CC(C=C4C(=O)c5c(OC)c6c(c(CC=C(C)C)c5OC431)OC(C)(CCC=C(C)C)C=C6)C2=O (stereo not given) | 4.61µM* | x | x | 3.66µM* | x | x
Cc1nnc2n1-c1sc(CCc3ccc(CC(C)C)cc3)cc1C(c1ccccc1Cl)=NC2C (stereo not given) | u | x | x | 11.9µM* | x | x
COC(=O)C(O)(c1ccc(N(C)C(=O)c2ccc(Cl)c(Cl)c2)cc1)C(F)(F)F (stereo not given) | u | -0.4% | -1.2% | u | -3.0% | 17.8
c1cc2c(cc1N1CCOCC1)CNCc1cnnn1-2 | -0.5% | 19.4% | 17.6% | -0.2% | x | 0.8
CC(C)(C)OC(=O)c1ncn2c1[C@@H]1CCCN1C(=O)c1c(Br)cccc1-2 | 5.8% | x | x | u | x | x
CC1CC2CC(=O)CCC2(C)C2CCC3(C)C(O)CCC3C12 (stereo not given) | u | 7.6% | 12.9% | u | x | 16.1
CC(=O)O[C@H]1C[C@@H]2CC[C@@H]3[C@H](CC[C@]4(C)C(=O)CC[C@@H]34)[C@@]2(C)C[C@@H]1OC(C)=O | 23.1µM* | 10.4% | 1.0% | u | -7.4% | 12.3
COc1ccc(-n2c(-c3ccccc3Br)nc3ccccc3c2=O)cc1 | u | u | -12.3% | 20.6µM* | -2.9% | 0.3
C#CCN1C(=O)C2(C(C#N)=C(N)OC(C)=C2C(=O)OCc2ccccc2)c2ccccc21 (stereo not given) | u | 0.1% | -23.3% | 23.1µM* | x | 4.3
c1ccc(-c2nc(N3CCOCC3)s[n+]2-c2ccccc2)cc1 | 14.6µM* | 8.2% | 16.8% | u | 2.1% | 0.0
NC(=O)Oc1ccc(Cc2ccccc2)cc1 | -25.1% | x | x | u | x | x

Source: PubChem
